According to PubChem BioAssay:
Active and inactive are the calls of the source.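 How the source made its calls, unless noted: active means inhibition at or above 50% at 10 µM; inactive means inhibition below 50%.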

Legend:
[1] = inhibitors of TNFa-induced NFkB p65 translocation, primary screen, imaging, HUVEC, MLSMR starter and 10KST1 sets (AID 438;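 active means inhibition above 20% together with a positive visual image hit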;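 further: compound added about 3h40 before a 20 min TNFalpha stimulation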;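 on inhibition: signal is the nuclear over cytoplasmic p65 intensity ratio per well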); conditions: HUVEC TNFa-induced p65 nuclear translocation; cell count: measured here: nuclei count (cytotoxicity indicator), at 2.08 µM; inhibition: at 2 µM, stronger effect = higher value, 0% TNFa-plus-vehicle, 100% no-TNFa wells
[2] = inhibitors of mutant huntingtin aggregation, primary screen, imaging, exon1htt(103Q)mCFP cells, high-content imaging (AID 483;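 active means visual image review flags a hit and inhibition of aggregation exceeds 20%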;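 further: compound exposure lasted 3 days before fixation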;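 on nuclei count: percent of the per-plate median nuclei count of sample wells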); conditions: exon1htt(103Q)mCFP cell line, aggregate imaging, at 2 µM; inhibition of aggregation: stronger effect = higher value; nuclei count: measured here: cell count, toxicity
[3] = inhibitors of E-selectin induction by TNFa, primary screen, imaging, HUVEC, immunofluorescence, MLSMR starter and 10KST1 sets (AID 487;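 active means visually confirmed hit in the image check and inhibition above 20%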;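 on inhibition: signal is fraction of cell area covered by stained E-selectin grains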;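 on nuclei count: 100% = median nuclei count of all wells on the same plate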); conditions: HUVEC TNFalpha-induced E-selectin immunofluorescence imaging, at 2 µM; inhibition: stronger effect = higher value; nuclei count: measured here: cell number, toxicity
[4] = molecular target: Voltage-gated potassium channel subunit beta-2 (Rattus norvegicus) (UniProt P62483); experiment: KvBeta enzyme negative modulators, primary screen, biochemical, NADPH fluorescence (AID 622;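 active means fluorescence slope higher than the sample average by over 3 SD, cut at about -0.22 in these data, passing the limit was not always enough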;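 further: slope of raw intensity against log time taken from 70 to 1610 s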); conditions: recombinant KvBeta, 4-cyanobenzaldehyde reduction, at 10 µM, stronger effect = higher value
[5] = molecular target: Voltage-gated potassium channel subunit beta-2 (Rattus norvegicus) (UniProt P62483); experiment: KvBeta positive modulators, primary screen, biochemical, NADPH fluorescence (AID 623;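 active means NADPH fluorescence slope more negative than the mean of all samples by about 3 SD, 99.7% confidence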;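 further: fluorescence intensity change per second fitted from 20 to 320 s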); conditions: Recombinant KvBeta, NADPH fluorescence decrease slope, 10 min; at 10 µM; stronger effect = lower value
[6] = molecular target: Alpha-2C adrenergic receptor (Homo sapiens) (UniProt P18825); experiment: modulators of alpha2C/GIRK thallium flux, primary screen, cell-based, HEK293 alpha2C/GIRK1/2 (AID 624;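 active means fluorescence slope after compound addition differing from the mean of all screened samples at 99.7% confidence, in either direction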;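 further: slope of fluorescence ratio to pre-addition baseline per second over 15 to 24 s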); conditions: thallium flux BTC fluorescence, at 10 µM, actives lie on both sides
[7] = inhibitors of Sendai virus-induced IRF3 signaling, primary screen, TLR/RLR signaling modifier project, cell-based, Sendai virus stimulus, luciferase, 10K MLSCN set (AID 602276); conditions: HEK293 RL24 IRF3 luciferase reporter, at 10 µM, stronger effect = higher value;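 further: firefly luciferase from ISG56 promoter only with Renilla not read in this screen; 0% = Sendai virus plus DMSO and 100% = medium plus DMSO without virus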
[8] = inhibitors of poly I:C-induced TLR3 signaling, primary screen, cell-based, poly I:C stimulus, luciferase, 10K MLSCN set (AID 602277;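 active means inhibition of the reporter signal at or above 50%; inactive means inhibition below 50%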); conditions: HEK293-TLR3 RL24 IRF3 luciferase reporter, at 10 µM, stronger effect = higher value

Sequence of Alpha-2C adrenergic receptor (Homo sapiens) (P18825 whole entry, looked up): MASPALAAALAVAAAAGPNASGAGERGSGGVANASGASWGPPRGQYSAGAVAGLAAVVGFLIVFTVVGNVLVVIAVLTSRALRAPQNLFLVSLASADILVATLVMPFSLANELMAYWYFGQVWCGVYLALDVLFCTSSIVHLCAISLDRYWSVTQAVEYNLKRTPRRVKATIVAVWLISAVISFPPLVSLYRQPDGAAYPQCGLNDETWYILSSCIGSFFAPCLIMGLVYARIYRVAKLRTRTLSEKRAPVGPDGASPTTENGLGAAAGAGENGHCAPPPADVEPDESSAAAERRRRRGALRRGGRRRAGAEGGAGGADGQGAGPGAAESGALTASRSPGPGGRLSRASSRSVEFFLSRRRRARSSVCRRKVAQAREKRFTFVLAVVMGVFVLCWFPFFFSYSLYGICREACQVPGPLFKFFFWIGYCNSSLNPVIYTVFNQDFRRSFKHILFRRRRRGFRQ
Sequence of Voltage-gated potassium channel subunit beta-2 (Rattus norvegicus) (P62483 whole entry, looked up): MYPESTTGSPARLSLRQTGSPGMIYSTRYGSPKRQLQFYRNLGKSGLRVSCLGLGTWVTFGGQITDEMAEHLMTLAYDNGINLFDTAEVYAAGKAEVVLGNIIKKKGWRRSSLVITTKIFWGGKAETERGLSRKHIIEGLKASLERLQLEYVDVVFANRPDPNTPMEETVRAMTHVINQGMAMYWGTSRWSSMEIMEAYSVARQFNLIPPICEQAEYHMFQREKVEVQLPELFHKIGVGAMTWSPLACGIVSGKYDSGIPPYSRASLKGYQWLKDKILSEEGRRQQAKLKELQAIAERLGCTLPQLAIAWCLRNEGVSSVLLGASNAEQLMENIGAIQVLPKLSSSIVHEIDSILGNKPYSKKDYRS

In the case of `CCOC(=O)N1CCN(C(=O)CN(c2ccc(C)cc2)S(=O)(=O)c2c(C)noc2C)CC1`, the cell count [1] is reported as 565, the inhibition [1] is reported as -28.3% (inactive) and the inhibition of aggregation [2] is reported as -13% (inactive). For the same molecule, the nuclei count [2] was 103%, the inhibition [3] was -36.7% (inactive) and the nuclei count [3] was 108%. The fluorescence slope [4] was -0.617 (inactive), the NADPH fluorescence slope [5] was 1.1e-05 (inactive) and the slope [6] was 0.00556 (inactive). For the same molecule, the inhibition [7] was 18.5% (inactive) and the inhibition [8] was 30.7% (inactive).

For `CCOC(=O)c1cc2c(=O)n3ccccc3nc2n(CC(C)C)c1=NC(=O)c1ccco1`, the cell count [1] was 659, the inhibition [1] was -13.4% (inactive) and the inhibition of aggregation [2] was 6.2% (inactive). For the same molecule, the nuclei count [2] was 96.7%, the inhibition [3] was -49.4% (inactive) and the nuclei count [3] was 112%. The fluorescence slope [4] was -0.532 (inactive), the NADPH fluorescence slope [5] was -5.6e-06 (inactive) and the slope [6] was 0.00344 (inactive). The inhibition [7] was 2.77% (inactive) and the inhibition [8] was 20.4% (inactive).

In the case of `CC(C)CNC(=O)c1ccccc1NC(=O)c1ccc(CN2CCOCC2)cc1`, the cell count [1] is reported as 729, the inhibition [1] is reported as 5.7% (inactive) and the inhibition of aggregation [2] is reported as 4% (inactive). The nuclei count [2] was 93.4%, the inhibition [3] was -11% (inactive) and the nuclei count [3] was 111%. The fluorescence slope [4] was -0.473 (inactive), the NADPH fluorescence slope [5] was -5.1e-05 (inactive) and the slope [6] was 0.00594 (inactive). The inhibition [7] was 1.28% (inactive) and the inhibition [8] was 14.5% (inactive).

For `COc1cc2c(=O)nc3n(c2cc1OC)C(c1ccccc1)N=C(N)N3` (centres undefined), the cell count [1] was 398, the inhibition [1] was -11.9% (inactive) and the inhibition of aggregation [2] was 17.7% (inactive). The nuclei count [2] was 86.3%, the inhibition [3] was 0.3% (inactive) and the nuclei count [3] was 98.2%. The fluorescence slope [4] was -0.312 (inactive), the NADPH fluorescence slope [5] was -2.8e-05 (inactive) and the slope [6] was 0.00451 (inactive). The inhibition [7] was 17.6% (inactive) and the inhibition [8] was 23.9% (inactive).

With `Cc1ccc(NC(=O)c2ccccc2F)nc1` the cell count [1] was 336, the inhibition [1] was -8.1% (inactive) and the inhibition of aggregation [2] was 0.7% (inactive). The nuclei count [2] was 123%, the inhibition [3] was -16.4% (inactive) and the nuclei count [3] was 111%. For the same molecule, the fluorescence slope [4] was -0.374 (inactive), the NADPH fluorescence slope [5] was -6.3e-05 (inactive) and the slope [6] was 0.00526 (inactive). The inhibition [7] was -16.7% (inactive) and the inhibition [8] was -41.6% (inactive).

For `CCOc1ccccc1NC(=O)CSc1nnc2c(CC)c(C)nc(N)n12`, the cell count [1] was 340, the inhibition [1] was -6.8% (inactive) and the inhibition of aggregation [2] was 1.5% (inactive). For the same molecule, the nuclei count [2] was 99.1%, the inhibition [3] was 9.7% (inactive) and the nuclei count [3] was 92.7%. The fluorescence slope [4] was -0.305 (inactive), the NADPH fluorescence slope [5] was -4e-05 (inactive) and the slope [6] was 0.00576 (inactive). For the same molecule, the inhibition [7] was -6.38% (inactive) and the inhibition [8] was 98.4% (active).

In the case of `CCOC(=O)c1cccc(NC(=O)CSc2nnc(-c3cccnc3)n2CC)c1`, the cell count [1] is reported as 517, the inhibition [1] is reported as -6.7% (inactive) and the inhibition of aggregation [2] is reported as 1.2% (inactive). For the same molecule, the nuclei count [2] was 82.2%, the inhibition [3] was -12.8% (inactive) and the nuclei count [3] was 112%. For the same molecule, the fluorescence slope [4] was -0.506 (inactive), the NADPH fluorescence slope [5] was -2.6e-05 (inactive) and the slope [6] was 0.00514 (inactive). For the same molecule, the inhibition [7] was 12.5% (inactive) and the inhibition [8] was 11.6% (inactive).

For `Cc1cccc(NC2SC(=O)N(c3ccccc3)C2=O)c1` (centres undefined), the cell count [1] was 152, the inhibition [1] was -14.3% (inactive) and the inhibition of aggregation [2] was 11.5% (inactive). For the same molecule, the nuclei count [2] was 92.8%, the inhibition [3] was 26.4% (inactive) and the nuclei count [3] was 80.9%. For the same molecule, the fluorescence slope [4] was -0.377 (inactive), the NADPH fluorescence slope [5] was 5.7e-06 (inactive) and the slope [6] was 0.00476 (inactive). For the same molecule, the inhibition [7] was -2.7% (inactive) and the inhibition [8] was -12.1% (inactive).

With `O=C(OCC(=O)N1CCC(Cc2ccccc2)CC1)c1ccc[nH]c1=O` the cell count [1] was 496, the inhibition [1] was -25.6% (inactive) and the inhibition of aggregation [2] was -14.9% (inactive). For the same molecule, the nuclei count [2] was 107%, the inhibition [3] was -41.6% (inactive) and the nuclei count [3] was 88.7%. For the same molecule, the fluorescence slope [4] was -0.341 (inactive), the NADPH fluorescence slope [5] was -9.5e-06 (inactive) and the slope [6] was 0.00527 (inactive). For the same molecule, the inhibition [7] was 3.7% (inactive) and the inhibition [8] was 6.66% (inactive).

In the case of `CCN1CCN(c2ncc(C(=O)N3CCN(c4ccccc4OC)CC3)c3ccccc23)CC1`, the cell count [1] is reported as 315, the inhibition [1] is reported as -2.5% (inactive) and the inhibition of aggregation [2] is reported as 0.9% (inactive). The nuclei count [2] was 97.8%, the inhibition [3] was 13.2% (inactive) and the nuclei count [3] was 96.4%. For the same molecule, the fluorescence slope [4] was -0.466 (inactive), the NADPH fluorescence slope [5] was -4.4e-05 (inactive) and the slope [6] was 0.00623 (inactive). The inhibition [7] was 0.246% (inactive) and the inhibition [8] was 31.7% (inactive).

For `CC(=O)c1cccc(NS(=O)(=O)c2ccc3c(c2)oc(=O)n3C)c1`, the cell count [1] was 299, the inhibition [1] was -9% (inactive) and the inhibition of aggregation [2] was 0.5% (inactive). For the same molecule, the nuclei count [2] was 119%, the inhibition [3] was -52% (inactive) and the nuclei count [3] was 117%. The fluorescence slope [4] was -0.437 (inactive), the NADPH fluorescence slope [5] was -2.3e-05 (inactive) and the slope [6] was 0.00511 (inactive). For the same molecule, the inhibition [7] was 6.35% (inactive) and the inhibition [8] was 2.39% (inactive).

For `COc1ccc(OC)c(S(=O)(=O)N2CCN(c3c(C)cccc3C)CC2)c1`, the cell count [1] was 622, the inhibition [1] was 1.1% (inactive) and the inhibition of aggregation [2] was 30.2% (inactive). The nuclei count [2] was 111%, the inhibition [3] was -9.3% (inactive) and the nuclei count [3] was 102%. The fluorescence slope [4] was -0.541 (inactive), the NADPH fluorescence slope [5] was -4.7e-05 (inactive) and the slope [6] was 0.00796 (inactive). The inhibition [7] was 9.96% (inactive) and the inhibition [8] was 30.5% (inactive).

With `COc1ccc2c(c1OC)C(=O)N(c1ccc3c(c1)CCC3)C2=O` the cell count [1] was 683, the inhibition [1] was -13.1% (inactive) and the inhibition of aggregation [2] was -0.9% (inactive). For the same molecule, the nuclei count [2] was 103%, the inhibition [3] was -10.6% (inactive) and the nuclei count [3] was 107%. The fluorescence slope [4] was -0.499 (inactive), the NADPH fluorescence slope [5] was 3.4e-05 (inactive) and the slope [6] was 0.00573 (inactive). For the same molecule, the inhibition [7] was 8.67% (inactive) and the inhibition [8] was -9.24% (inactive).

In the case of `CCOC(=O)C1=C(C)N(C)C(=O)NC1c1cccc(O)c1` (centres undefined), the cell count [1] is reported as 421, the inhibition [1] is reported as 6.4% (inactive) and the inhibition of aggregation [2] is reported as -6.7% (inactive). The nuclei count [2] was 99.3%, the inhibition [3] was -43.5% (inactive) and the nuclei count [3] was 124%. For the same molecule, the fluorescence slope [4] was -0.259 (inactive), the NADPH fluorescence slope [5] was -1.3e-05 (inactive) and the slope [6] was 0.00604 (inactive). The inhibition [7] was 9.66% (inactive) and the inhibition [8] was 17.5% (inactive).
